Measurements from the OligoGym collection.

target: CHRNE; test: pooled miR-30 sensor sort-seq; sequence = guide strand; details: shRNA
Note: reference of the scale not given here.

| Sequence | sensor-assay potency score (higher = more potent) |
| --- | --- |
| TTCAGTATCAGCTCCTCCGCGC | -0.412 |
| TTCCAGCACAATCTCTGGCAGC | -0.813 |
| TATACCCCCAAAGTCGTCCTTG | -0.579 |
| TTTTTCAAAATCAATTTCCTAC | -0.288 |
| TTGCTTTCTGTCAGTACTGTAG | -0.702 |
| TTAATGACGTAGAAGAGCGGCT | -0.711 |
| TGTGTCGATGTCGATCTTGTTG | -0.832 |
| ATAGTTGTTGAAGAGATGGTGA | 0.0987 |
| TCAAACACGAGCTCGCTCCGTG | -0.0514 |
| TCGATCTTGTTGATGGTCTTGC | 0.161 |
| TCTTGTTGATGGTCTTGCCGTC | 0.0404 |
| ATCTTGTTGATGGTCTTGCCGT | -1.25 |
| ATGACGAAAATAAGGAACCTGC | -1.05 |
| TAATCCTGCCAATCGATTCCAA | -0.67 |
| TAGAAGAGCGGCTTCCGGCGGA | 0.192 |
| TAGATGACGTCAGTCTCCCCTG | -0.628 |
| TTGTTTTCCAGCACAATCTCTG | -0.404 |

target: CHST7; test: as above; details: shRNA

| Sequence | sensor-assay potency score (higher = more potent) |
| --- | --- |
| TAAATATCCACATTGCACTGTC | 0.728 |
| TCCTTGATGACCACCACCGGGT | -1.07 |
| ATACAAGTAGAAAACGTCCGGG | 0.117 |
| TACAAGTAGAAAACGTCCGGGT | 0.0569 |
| TAGATGTGCTGCTTCTCGCGAG | -0.296 |
| TTGGTAGCAAGTCAAGTCCCAG | -1.13 |
| AACAGCAGCGCGAACTTGCAGT | -0.918 |
| TTACTGGAAACTTCATCTCAAC | -1.13 |
| TTTTCGTCCAGACACCTGCTGG | -1.07 |
| TACCAAATCACATCTCTTCTTT | -0.0966 |
| TTGGGAACCGAGGAGACTGGTT | -0.796 |

target: CHSY1; test: as above; details: shRNA

| Sequence | sensor-assay potency score (higher = more potent) |
| --- | --- |
| TAAATCTCACAAACATGTCGAA | -0.309 |
| TTTATCTTTGGGTTCTTTGTGC | 0.332 |
| TGTATTTGCTCGACATCGCTGA | 0.246 |
| TTTCCCACTATAAACAATCTTT | -0.597 |
| TTGAAGTCAATGATGCGCCCTC | -0.291 |
| TTGTGCTCACTCTTCGACCCAG | -0.424 |
| TTTTACTGTAACTTGGATCATT | -0.393 |
| TTCTTTGTGCTCACTCTTCGAC | -0.347 |
| TTGCTCGACATCGCTGAAGGAA | -0.494 |
| TTTTGCTGAAAGTCTGCTGTAA | -0.0624 |
| TTGTCTTGGACCATGTTCTGTA | 0.134 |
| TTAACAATCACAACAGAACATT | -1.42 |
